# Reference: PubChem BioAssay AID449762 (Southern Research Specialized Biocontainment Screening …, 2010)
# Hit rate of the full screen: of about 330,000 compounds, about 1,900 (0.58%) were called active. About 4% were inconclusive and are not listed. Only a sample is shown. Entries with a potency or affinity are not part of this list. Unmarked numbers belong to inactive results. Rule as the data show it: inconclusive = inhibition above about 70% without an active follow-up result; inactive = below that.
# Assay: M. tuberculosis growth inhibition, HTS (AID 449762);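 also: bacterial growth assessed after seven days of incubation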
# Details: M. tuberculosis H37Rv growth inhibition, 7H9 media; at 25 µM; active compounds read high
row,SMILES,inhibition [%]
1,Cc1cc(C)n(-c2ccc(C(=O)NCc3cccs3)cc2)n1,-8.74
2,COc1ccc(-c2cc(N)n(S(=O)(=O)c3ccc(C)cc3)n2)c(OC)c1,-6.16
3,Cc1ccc(-n2c(C)cc(/C=C3\SC(=O)NC3=O)c2C)cc1,7.2
4,Cc1cc(/C=C2\SC(=O)N(C)C2=O)c(C)n1-c1ccc(S(N)(=O)=O)cc1,-2.91
5,Nc1ccc(-c2cc(-c3ccc(N)cc3)nc(-c3ccccc3)n2)cc1,-2.43
6,COc1ccccc1N1CCN(C(c2cccs2)C(C)NC(=O)C(=O)N2CCCCC2)CC1 (stereo unspecified),3.15
7,Cc1cc(C(=O)Nc2c(C)nn(Cc3ccccc3Cl)c2C)no1,-4.86
8,Cc1ccc(S(=O)(=O)Oc2cccc(/C=N/Nc3ccc(C(=O)O)cc3)c2)cc1,20.9
9,O=C(Cc1cccs1)N1CCCC(c2nc3c(nnn3Cc3ccc(F)cc3)c(=O)[nH]2)C1 (stereo unspecified),-5.77
10,CC(C)(C)c1ccc(Cn2nnc3c(=O)[nH]c(C4CCCN(C(=O)c5cccs5)C4)nc32)cc1 (stereo unspecified),11.9
11,COc1c(/C=N/NC(N)=S)c(C)nn1-c1ccccc1,65.5
12,CCC1CN(C(=O)N2CCC(C(=O)NCCc3ccccc3OC)CC2)c2ccccc2O1 (stereo unspecified),2.39
13,CCCc1cc2c(cc1NC(=O)c1ccccc1F)OCO2,42
14,CCCc1cc2c(cc1NC(=O)c1ccco1)OCO2,0.1
15,CCCCNC(=S)N(C)/N=C/c1ccc(OCC(=O)Nc2ccc(OC)cc2)c(OC)c1,5.57
16,O=C(NNC(=O)c1cccc(-n2cnnn2)c1)c1ccccc1,4.62
17,COc1ccc(CCN2CCCC(CN(C)Cc3cc(OC)c(OC)c(OC)c3)C2)cc1 (stereo unspecified),2.86
18,CCCCCCCCNC(=O)/C(C#N)=C/c1ccccc1[N+](=O)[O-],9.84
19,C(=Nc1ccc(Nc2ccccc2)cc1)c1ccc2ccccc2c1,1.29

row,SMILES,inhibition [%]
1,O=[N+]([O-])c1ccc(N=Cc2ccc(Br)c([N+](=O)[O-])c2)cc1,-2.74
2,Cc1ccc(NC(=O)CCSc2ccccn2)cc1,-4.42
3,Cc1cccc(N2CCN(C(=O)C3CCN(S(=O)(=O)c4cccc5cccnc45)CC3)CC2C)c1 (stereo unspecified),-1.75
4,Cc1cc(C)c(NC(=O)COC(=O)Cn2nc(-c3ccccc3)oc2=O)c(C)c1,3.1
5,C[C@@H]1C[C@H]2OC(=O)C3(CO3)[C@H]2[C@H](O)[C@]2(C)C(=O)C3OC3[C@@H]12 (stereo partly specified),-4.69
6,C=C1C(=O)O[C@@H]2C[C@@H](C)[C@H]3C=CC(=O)[C@]3(O)C[C@@H]12,7.75
7,Cc1cccc(NC(=O)NNC(=O)COc2ccc3ccccc3c2)c1,-0.35
8,COc1ccc(OC)c(C(c2nnnn2C2CCCC2)N2CCN(c3ccc(F)cc3)CC2)c1 (stereo unspecified),4.35
9,O=C1C(=O)N(c2ccccn2)C(c2ccc(F)cc2)/C1=C(/O)c1ccc(Br)cc1 (stereo unspecified),-4.6
10,CC1CCCC(NC(=O)NC(=O)COC(=O)c2ccc(O)cc2O)C1C (stereo unspecified),0.995
11,CC1CCCC(NC(=O)CSC2CCCCC2)C1C (stereo unspecified),3.14
12,Cc1cccc(OCC(=O)NNC(=O)Cn2c(=O)cnc3ccccc32)c1,-8.21
13,O=C(CSc1nc(=O)n2ccccc2n1)Nc1cccc2ccccc12,5.25
14,N#Cc1ccccc1OCC(=O)N1N=C(c2cccs2)CC1c1ccco1 (stereo unspecified),1.37
15,c1ccc(-c2cc3ncccc3cn2)cc1,-4.81
16,c1ccc(-c2cn3c(n2)CCC3)cc1,-1.06
17,O=C(Nc1cccc2c1CCCC2)c1ccccc1F,10.2
18,CC(=O)c1ccc(-n2c(CCC(=O)O)ccc2-c2cccs2)cc1,-2.12
19,NC(=O)c1ccc(-n2c(CCC(=O)O)ccc2-c2cccs2)cc1,-1.94

row,SMILES,inhibition [%]
1,CCc1ccc(NC(=O)CC2C(=O)N(c3ccc(OC)cc3)C(=O)N2CCOC)cc1 (stereo unspecified),-1.31
2,CCC(C)NC(=O)c1c(N)n(/N=C/c2cccnc2)c2nc3ccccc3nc12 (stereo unspecified),27.8
3,CC(C)CNC(=O)c1c(N)n(/N=C/c2ccccn2)c2nc3ccccc3nc12,4.33
4,COc1ccc(/C=C/C(=O)Nc2ccccc2Cl)cc1S(=O)(=O)N1CCOCC1,-10.4
5,COc1ccc(Cn2nnnc2CN2CCc3ccccc32)cc1,1.54
6,O=C(COC(=O)c1nsc(Cl)c1Cl)NC1CCCCC1,0.77
7,CC(OC(=O)c1snc(C(=O)NC2CCCCC2)c1N)C(=O)NC1CCCCC1 (stereo unspecified),-2.81
8,c1ccc(-c2nc3cccnc3nc2-c2ccccc2)cc1,-12.8
9,Nc1c(-c2ccccc2)nc(Cl)nc1-c1ccccc1,15.6
10,COc1ccc(S(=O)(=O)NCC(=O)N(CC(=O)NCC2CCCO2)Cc2ccccc2)cc1 (stereo unspecified),-4.12
11,COc1ccc(CCNC(=O)C(=O)NCc2ccc(C(C)C)cc2)cc1OC,-15.8
12,COc1ccc(NC(=O)CN2C(=O)NC(c3ccccc3)(c3ccccc3)C2=O)cc1,-1.71
13,COc1ccc(C2(c3ccc(OC)cc3)NC(=O)N(CC(=O)Nc3ccc(C(N)=O)cc3)C2=O)cc1,-7.66
14,CC(C)CCc1noc(CN(CC2CCC2)CC2CCCO2)n1 (stereo unspecified),-1.94
15,O=C(COC(=O)Cc1ccc(S(=O)(=O)N2CCOCC2)s1)Nc1ccc([N+](=O)[O-])cc1,-2.45
16,Cc1ccc(CNC(=O)c2ccc(N3CCC4(CC3)CC(c3ccccc3)=NO4)c(NC(=O)c3ccc(Cl)c([N+](=O)[O-])c3)c2)cc1,-10.7
17,Cc1ccc(NC(=O)CCN2C(=O)c3cccc([N+](=O)[O-])c3C2=O)c(Br)c1,7.28
18,Cc1cccc(NC(=O)CCN2C(=O)c3cccc([N+](=O)[O-])c3C2=O)c1,-5.47
